Inconclusive results are not listed. The source made the active and inactive calls. How the source made its calls: active means hit-call score of the fitted dose curve at least 0.9, where 1 is the maximum; inconclusive means response in the unintended direction; inactive means score below 0.9.

A short description of the first test: Tanguay_ZF_120hpf_SNOU_legacy: (Legacy) Oregon State University Tanguay Lab 120 Hour Post-fertilization zebrafish Assay for Snout Malformation (AID 2283637). The gist of the method: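 Dechorionated zebrafish, individually housed from 6 hpf in covered, sealed wells at 28C with 0.64% DMSO vehicle, were examined at 120 hpf for snout malformation. Responses were binary and analysed positive-direction relative to DMSO.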
Take `CN(C)CCCN(C)CCCN(C)C`: the outcome was inactive.

For the compound `O=[Si]=O`, the call was inactive.

In the case of `CCC(C)N(C)C(=O)c1cc2ccccc2c(-c2ccccc2Cl)n1` (configuration not stated), the outcome was inactive.

Regarding `O=C(O)c1[nH]n(-c2ccc(S(=O)(=O)O)cc2)c(=O)c1N=Nc1ccc(S(=O)(=O)O)cc1`, the result was inactive.

Take `CN(C)CCCN1c2ccccc2Sc2ccc(Cl)cc21`: the compound was classed as inactive.

As to `COC(=O)CCCC(=O)OC`, the call was inactive.

On to `CC1(C)C(=O)NC(=O)N1CO`, for which the outcome was inactive.

Take `Cc1ccc(C(C)(C)C)c(O)c1`: the outcome was inactive.

In general, AC50 refers to the concentration at which the activity in the assay is half-maximal. On to `CCCCCCCCCCCCCCOS(=O)(=O)O`, for which the AC50 is 24.7 µM (active).

For `COc1ccc(OC(F)(F)F)cc1CN[C@H]1CCCN[C@H]1c1ccccc1`, the result was inactive.

The nature of another test: Tanguay_ZF_120hpf_JAW_legacy: (Legacy) Oregon State University Tanguay Lab 120 Hour Post-fertilization zebrafish Assay for Jaw Malformation (AID 2283638).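 On AC50: active means more embryos with jaw malformation than DMSO controls.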 The essentials: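 Wild-type 5D embryos, chorion removed at 4 hpf, dosed singly from 6 hpf; 28C static, sealed, foil-covered, to 120 hpf. Endpoint: jaw defect yes/no (brightfield); mortality excludes scoring.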
Turning to `CCc1cc(C2=C(C(=O)O)N(c3ccccc3C(F)(F)F)S(=O)(=O)c3ccccc32)cc2c1OCO2`, the outcome was inactive.

In the case of `CC(=O)S[C@H](C(=O)N[C@H]1Cc2ccccc2[C@H]2CCC[C@@H](C(=O)O)N2C1=O)C(C)C`, the compound was classed as inactive.

For the compound `O=C1c2c(O)cccc2Cc2cccc(O)c21`, the outcome was inactive.

Take `NC(=Nc1ccccc1)Nc1ccccc1`: the compound was classed as inactive.

With `COC(=O)CCC(=O)OC`, the result was inactive.

In the case of `CN(C)C(=O)NC1(c2ccccc2)CCN(CCC[C@]2(c3ccc(Cl)c(Cl)c3)CCCN(C(=O)c3ccccc3)C2)CC1`, the result was inactive.

Consider `Cc1c(C)c2c(c(C)c1O)CCC(C)(COc1ccc(CC3SC(=O)NC3=O)cc1)O2` (configuration not stated), for which the outcome was inactive.

Take `CCCC[C@H]1CN(CC2CCOCC2)C(=O)OC12CCN(C1(C)CCN(C(=O)c3c(C)ncnc3C)CC1)CC2`: the result was inactive.

On to `Oc1ccc(O)cc1`, for which the call was inactive.

`CS(=O)(=O)c1ccc([C@@H](C[C@H]2CCC(=O)C2)C(=O)Nc2cnccn2)cc1Cl`: the compound was classed as inactive.

With `COC(=O)[C@H]1[C@H]2C[C@@H]3c4[nH]c5cc(OC)ccc5c4CCN3C[C@H]2C[C@@H](OC(=O)c2cc(OC)c(OC)c(OC)c2)[C@@H]1OC`, the compound was called inactive.

For the compound `CCOCCOCCO`, the compound was called inactive.

For `CN(C)CCCN(C)CCCN(C)C`, the call was inactive.

As to `O=C(O)c1[nH]n(-c2ccc(S(=O)(=O)O)cc2)c(=O)c1N=Nc1ccc(S(=O)(=O)O)cc1`, the compound was called inactive.

In the case of `CN(C)CCCN1c2ccccc2Sc2ccc(Cl)cc21`, the compound was called inactive.

On to `Cc1ccc(C(C)(C)C)c(O)c1`, for which the compound was classed as inactive.

As to `CCCCCCCCCCCCCCOS(=O)(=O)O`, the AC50 was 42.3 µM (active).

Source of the values: PubChem BioAssay (EPA / NIEHS).
